Assay outcomes as filed in PubChem BioAssay.
A selection: hits, their analogues and other compounds. The true share with any hit is near 1.3%.
Beta2AR agonist = agonists of human beta-2 adrenergic receptor inducing internalization; P07550; Am2.2-beta2AR cells, FAP receptor internalization, flow cytometry; response, % (test concentration not listed); 340,000 compounds, 0.43% hits; AID 504454;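 active = response above a set limit, near 3 SD of response in nonfluorescent compounds, cut at about 42% in these data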
Target sequence (P07550 whole entry, looked up): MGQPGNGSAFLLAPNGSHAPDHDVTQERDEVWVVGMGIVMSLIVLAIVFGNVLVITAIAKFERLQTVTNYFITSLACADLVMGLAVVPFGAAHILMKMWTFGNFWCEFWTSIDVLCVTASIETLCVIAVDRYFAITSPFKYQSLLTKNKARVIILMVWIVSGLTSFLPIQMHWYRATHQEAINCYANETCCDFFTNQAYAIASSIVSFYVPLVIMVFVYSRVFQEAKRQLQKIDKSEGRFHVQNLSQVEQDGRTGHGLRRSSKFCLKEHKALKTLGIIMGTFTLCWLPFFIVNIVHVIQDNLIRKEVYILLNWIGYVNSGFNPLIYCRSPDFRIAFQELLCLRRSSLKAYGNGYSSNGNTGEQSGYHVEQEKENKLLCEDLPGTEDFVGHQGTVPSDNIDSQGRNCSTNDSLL
GRK2 inh = human GRK2 inhibition via aptamer displacement. bead flow cytometry, FAM-aptamer displacement from GRK2. inhibition of aptamer binding, % at 10 µM. 330,000 compounds, 0.59% hits;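 active = inhibition of aptamer binding above 40%, roughly 3 SD of noise, on plates passing a quality check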;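 note: median bead fluorescence of bound FAM aptamer so fluorescent compounds give negative values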
A1 inh = inhibitors of the anti-apoptotic protein A1, read as caspase activation | MEF A1-2A-BIM cells, Caspase-Glo 3/7 luminescence, 3 h; percent of clofoctol response, vehicle zero | caspase activation, % (concentration not given with the values) | 330,000 compounds, 0.066% hits | AID 2462;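 active = over half of replicate activation scores above 10%, or exactly half above 10 with the replicate mean above 10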
VLA-4 inh = inhibition in a human VLA-4 binding assay; VLA-4 expressing cells, ligand binding flow cytometry; inhibition, % (about 7 µM as worked out from the volumes in the protocol); 330,000 compounds, 0.2% hits; in the data active = inhibition above about 50%
NTR1 agonist = NTR1 (human) agonism; NTR1-U2OS beta-arrestin-GFP spot imaging, agonist mode; activation, % at 20 µM; 330,000 compounds, 0.17% hits; P30989;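 active = activation at or above 40% of the spot to cytoplasm intensity ratio, with at least 20 cells analyzed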
VLA-4 mod pick = human VLA-4 allosteric modulation in cherry picked compounds; U937 cells, HUTS-21 LIBS mAb binding, flow cytometry; LDV ligand present at threefold Kd; shares compounds with VLA-4 inh; 1,300 compounds, 2% hits; inhibition, % at 6.7 µM; in the data active = inhibition above about 40%
Numbers stand for hits; . = inactive; / = no result shown; ! = not confirmed by another sample.

SMILES	Beta2AR agonist	GRK2 inh	A1 inh	VLA-4 inh	NTR1 agonist	VLA-4 mod pick
C(=N\n1c2ccccc2c2ccccc21)/c1ccccc1	.	.	.	.	.	/
Cc1ccc(SCc2nc(N)nc(Nc3ccccc3C)n2)cc1C	.	.	.	54	.	.
COc1ccc(C2=Nn3c(nnc3-c3ccc(OC)cc3)SC2)cc1	.	.	.	54	/	.
N#Cc1sc2nc(-c3ccccc3)cc(-c3ccco3)c2c1N	.	.	.	.	.	/
CCN(C[C@H]1N[C@@](Cc2ccccc2)(C(=O)OC)[C@H]2C(=O)N(Cc3ccccc3)C(=O)[C@@H]12)S(=O)(=O)c1ccccc1	.	.	.	.	.	/
Cc1c(NC(=O)c2cc3ccccc3c(=O)s2)c(=O)n(-c2ccccc2)n1C	.	.	.	53	.	.
O=c1[nH]cnc2c1nc(SCc1ccccc1)n2C1OC(CO)C(O)C1O (stereo unspecified)	.	.	.	51	.	.
CC(C(=O)Nc1nccs1)N1C(=O)c2ccccc2S1(=O)=O (stereo unspecified)	.	.	.	.	.	/
COc1ccc2[nH]c(S(=O)Cc3ncc(C)c(OC)c3C)nc2c1 (stereo unspecified)	.	.	.	53.6!	.	.
COc1cccc(C(=O)Nc2ncc3c(n2)CC(C)CC3=O)c1 (stereo unspecified)	.	.	.	61.8	.	.
CCOc1ccc(NC(=O)c2ccc(N3CC4CC(C3)c3cccc(=O)n3C4)c(NC(=O)c3ccncc3)c2)cc1 (stereo unspecified)	.	.	.	.	.	/
O=C(CN1C(=O)c2cccc([N+](=O)[O-])c2C1=O)N1CCN(S(=O)(=O)c2ccccc2)CC1	.	.	.	.	.	/
COc1ccc(OC)c(C(=O)COC(=O)CNC(=O)C2CCCCC2)c1	.	.	.	60	.	.
O=C(CCc1nnc2ccc(NCc3ccco3)nn12)Nc1ccc(F)cc1F	.	.	.	.	.	/
CC(C)N1C(=O)C(=O)N(CC(=O)N2c3ccccc3NC(=O)CC2C)C1=O (stereo unspecified)	.	/	/	/	.	/
CCC(C)C(=O)Nc1cc(OC)c(OC)cc1C(=O)O (stereo unspecified)	.	.	.	.	.	/
CCC(COC(=O)Nc1cccc(C)c1)NC(=O)OCC(C)C (stereo unspecified)	.	.	.	94	.	.
Cc1ccc(NC(=O)CN(C)C(=O)COC(=O)c2nc3nccc(C)n3n2)cc1	.	.	.	.	.	/
CCn1c(SCC(=O)OC)nnc1-c1ccncc1	.	.	.	.	.	/
CCN(CC(=O)NCc1cccs1)C(=O)c1ccc(S(=O)(=O)Nc2cccc(C)c2C)cc1	.	.	.	.	.	/
NS(=O)(=O)c1cc(C(=O)OCC(=O)Nc2ccc(Cl)cc2[N+](=O)[O-])ccc1Cl	.	.	.	52	.	.
O=C(CCS(=O)(=O)c1ccccc1)Nc1ccc(-c2nc3ccccc3s2)cc1	.	.	.	.	.	/
CCOC(=O)c1cc(-c2ccc(F)cc2)n(CCC(=O)NC2CCN(Cc3ccccc3)CC2)c1C	.	.	.	.	.	/
Cc1ccc(NC(=O)CN2CCC(NC(=O)c3ccccc3F)CC2)cc1C	.	.	.	.	.	/
COc1cccc(CN(C)C(=O)Cn2cc(C)c(=O)[nH]c2=O)c1	.	/	/	/	/	/
SMILES	Beta2AR agonist	GRK2 inh	A1 inh	VLA-4 inh	NTR1 agonist	VLA-4 mod pick
CCC(=O)c1cn(CC(=O)Nc2ccc(OC)cc2)c2ccccc12	.	.	.	57	.	.
COc1ccc(CCNC(=O)CCNC(=O)c2ccc([N+](=O)[O-])cc2)cc1	.	.	.	.	.	/
Cc1ccc(S(N)(=O)=O)cc1NC(=O)C(c1ccccc1)c1ccccc1	.	.	.	.	.	/
CCOC(=O)COc1ccc2c(=O)c(-c3ccccc3)coc2c1	.	.	.	.	.	/
CCOCCCNc1nc(C(F)(F)F)nc2c1nnn2Cc1ccccc1Cl	.	.	.	.	.	/
COc1ccc(-c2csc3nc(C(C)(C)C)oc(=O)c23)cc1OC	.	.	.	.	.	/
CCOc1ccc(C2OCCC(C)O2)cc1OC (stereo unspecified)	.	/	/	/	/	/
COCCNC(=O)/C(C#N)=C/c1cccc(/C=C(\C#N)C(=O)NCCOC)c1	.	.	.	50	/	.
CC(C)C[C@H](NC(=O)c1nc[nH]c1C(=O)N[C@@H](CC(C)C)C(=O)OC(C)(C)C)C(=O)OCc1ccccc1	/	.	.	.	.	/
S=C(Nc1ccccc1Cl)NC1CCN(Cc2ccccc2)CC1	.	.	.	.	.	/
O=S(=O)(Nc1ncccn1)c1cc(Cl)ccc1Cl	.	.	.	.	.	.
CCOCCCNC(=O)/C(C#N)=C/c1ccc(Cl)c([N+](=O)[O-])c1	.	.	.	59	.	.
CC(C)CC1NC(=O)N(CC(=O)Nc2ccc(OCc3ccccc3)cc2)C1=O (stereo unspecified)	.	/	/	/	.	/
COc1cccc(CNC(=O)Nc2cccs2)c1	.	.	.	92	.	.
CC(=O)Nc1nc(COc2ccc3ccccc3c2)cs1	.	.	.	56	.	.
C=CCn1c(=S)[nH]c2cc(C(=O)N3CCN(c4ccccc4OC)CC3)ccc2c1=O	.	.	.	.	.	/
Cc1c(NC(=O)c2cc(C(C)C)on2)c(=O)n(-c2ccccc2)n1C	.	.	.	/	.	.
Cc1ccc(C(=O)NCCCNCCCN(C)C)cn1	.	.	.	.	.	/
O=C1/C(=C/c2ccncc2)Oc2cc(OS(=O)(=O)c3ccccc3)ccc21	.	.	.	.	.	/
Cc1ccc(CNC(=O)CCCc2cn(C)c3ccccc23)cc1	.	.	.	.	.	.
Cc1ccc(C)c(N2CCN(C(=O)c3ccc(Cl)c(NC4=NC5CS(=O)(=O)CC5S4)c3)CC2)c1 (stereo unspecified)	.	.	.	.	.	.
O=C(Nc1ccon1)c1nc[nH]c1C(=O)N1CCN(c2ccccc2)CC1	.	.	.	.	.	/
COC(=O)C1=C(C(=O)OC)[C@@H]2Nc3ccccc3[C@@]23C[C@@H](C(=O)OC)N(C(=O)NC2CCCCC2)C3=N1	/	.	.	.	.	/
CN(C)c1ccc(CNS(=O)(=O)c2ccc3c(c2)C(C)(C)C(=O)N3C)cc1	.	.	.	52.3	.	.
CCC1CCCCN1C(=O)COC(=O)c1cc(C)nc2ccccc12 (stereo unspecified)	.	.	.	.	.	/
O=c1c2c(ncn2C2CCCC2)n(Cc2ccccc2)c(=O)n1CCOc1ccccc1	.	.	.	.	.	/
CCc1noc(C)c1C(=O)N1CCCC(N2CCN(c3cccc(Cl)c3)CC2)C1 (stereo unspecified)	.	.	.	.	.	/
CC(Cc1c[nH]c2ccccc12)C(=O)O (stereo unspecified)	.	.	.	.	.	/
COC(=O)c1cn(CC(=O)Nc2ccccc2C)c2ccccc12	.	.	.	.	.	.
c1ccc(-c2nc(SCc3nc4ccccc4[nH]3)c3oc4ccccc4c3n2)cc1	.	.	.	.	.	/
